From PubChem BioAssay

Columns and labels:
[1] = test system: Human papillomavirus type 1a protein E7 (residues 44-93); assay: small molecules binding HPV E7 44-93 – biochemical, small-molecule microarray, residues 44-93, 635 nm fluorescence, primary screen (AID 1108); conditions: fluorescence 635 nm, higher = more signal;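 further: E7 fragment applied at 1 µg/mL in TBST for 1 h at 4 C; score combines spot fluorescence with its signal to noise ratio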
[2] = hepatitis C replication reporter changes, two-sided – Huh7 cells, luciferase reporter, HCV replication inhibitor project, primary screen (AID 1109); conditions: Huh7 HCV replicon luciferase reporter, 48 h; higher = more signal;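 further: huh7 hepatoma cells harbouring a luciferase neomycin HCV replicon reporter; luciferase luminescence as measure of HCV replicon replication; test concentration not given here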
[3] = biological target: Left-right determination factor 2 (Homo sapiens) (UniProt O00292); assay: small molecules binding LEFTY2 protein – biochemical, small-molecule microarray, 635 nm fluorescence scan, primary screen (AID 1110); conditions: higher = more signal
Left-right determination factor 2 (Homo sapiens), sequence (O00292 whole entry, looked up): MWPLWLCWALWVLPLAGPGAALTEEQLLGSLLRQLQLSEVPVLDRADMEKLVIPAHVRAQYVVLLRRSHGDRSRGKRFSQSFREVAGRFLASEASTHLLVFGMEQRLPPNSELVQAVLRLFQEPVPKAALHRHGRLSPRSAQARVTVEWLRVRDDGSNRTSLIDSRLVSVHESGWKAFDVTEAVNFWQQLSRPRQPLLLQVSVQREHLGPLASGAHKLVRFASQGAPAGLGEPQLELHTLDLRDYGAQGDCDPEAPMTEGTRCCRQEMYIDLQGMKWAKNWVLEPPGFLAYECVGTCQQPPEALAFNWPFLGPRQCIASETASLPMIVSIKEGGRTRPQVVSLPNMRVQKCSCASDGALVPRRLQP

[4] = biological target: Calmodulin-1 (Homo sapiens) (UniProt P0DP23); assay: small molecules binding calmodulin-1 with EGTA – biochemical, small-molecule microarray, Cy5-labelled CALM1, profiling panel (AID 1111); conditions: Cy5-CALM1 binding fluorescence, higher = more signal;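 further: labelled calmodulin applied in Tris saline Tween buffer holding calcium plus EGTA and DTT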
[5] = biological target: Calmodulin-1 (Homo sapiens) (UniProt P0DP23); assay: small molecules binding Ca-loaded calmodulin-1 – biochemical, small-molecule microarray, Cy5-labelled CALM1, plus calcium, artefact control for SMM control-protein annotation, profiling panel (AID 1112); conditions: Cy5-CALM1 binding fluorescence, higher = more signal;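 further: score merges spot fluorescence with signal to noise from triplicate slides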
[6] = probe aWnt5a binding to arrayed compounds – biochemical, biotinylated probe, 635/667 nm fluorescence, primary screen (AID 1113); conditions: small-molecule microarray, higher = more signal;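 further: score merges 667 nm fluorescence intensity with signal-to-noise per printed feature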
[7] = probe aShh binding to arrayed compounds – biochemical, biotinylated probe, 635/667 nm fluorescence, primary screen (AID 1114); conditions: small-molecule microarray, higher = more signal;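 further: probe is biotin-labelled aShh protein from a stem cell growth factor screen; measures binding of labelled protein to compounds printed on the slide; score merges feature fluorescence at 667 nm with signal-to-noise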
[8] = probe aNog binding to arrayed compounds – biochemical, biotinylated probe, 635/667 nm fluorescence, primary screen (AID 1115); conditions: small-molecule microarray, higher = more signal;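 further: probe is biotinylated aNog protein used at 0.15 µg/mL for 1 h at 4 C; z-score combines 667 nm fluorescence of each spot with its signal to noise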
[9] = biological target: Torsin-1A-interacting protein 1 (Homo sapiens) (UniProt Q5JTV8); assay: compound microarray binding of lysate hLAP1 – cell lysate, small-molecule microarray, COS7 lysate, 635/667 nm fluorescence, primary screen (AID 1116); conditions: 635 nm fluorescence, higher = more signal
Torsin-1A-interacting protein 1 (Homo sapiens), sequence (Q5JTV8 whole entry, looked up): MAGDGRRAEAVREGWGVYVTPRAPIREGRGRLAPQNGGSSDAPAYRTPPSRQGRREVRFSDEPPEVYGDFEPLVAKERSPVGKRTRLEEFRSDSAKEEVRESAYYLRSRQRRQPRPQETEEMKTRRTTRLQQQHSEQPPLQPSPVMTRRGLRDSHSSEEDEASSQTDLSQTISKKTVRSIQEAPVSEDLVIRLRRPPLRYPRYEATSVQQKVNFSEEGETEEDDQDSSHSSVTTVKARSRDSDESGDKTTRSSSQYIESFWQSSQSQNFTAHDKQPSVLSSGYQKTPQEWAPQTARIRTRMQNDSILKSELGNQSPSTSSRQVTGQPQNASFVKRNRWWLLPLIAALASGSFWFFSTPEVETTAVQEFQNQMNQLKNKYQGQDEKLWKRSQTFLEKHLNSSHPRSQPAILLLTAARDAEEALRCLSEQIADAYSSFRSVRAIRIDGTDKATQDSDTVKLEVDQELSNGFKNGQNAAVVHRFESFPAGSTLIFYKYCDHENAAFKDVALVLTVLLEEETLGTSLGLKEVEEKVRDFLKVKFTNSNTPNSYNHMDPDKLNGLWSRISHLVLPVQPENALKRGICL

[10] = biological target: Alpha-bungarotoxin (Bungarus multicinctus) (UniProt P60615); assay: compounds binding labelled alpha-BTX control protein – biochemical, small-molecule microarray, Alexa647 label, 635/667 nm fluorescence, artefact control for SMM control protein annotation, profiling panel (AID 1117); conditions: alpha-BTX-A647 binding fluorescence, higher = more signal
Alpha-bungarotoxin (Bungarus multicinctus), sequence (P60615 whole entry, looked up): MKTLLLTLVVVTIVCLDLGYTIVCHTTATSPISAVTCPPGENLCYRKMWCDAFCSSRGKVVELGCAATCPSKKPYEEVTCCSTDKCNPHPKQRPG

| SMILES | composite z-score [1] | z-score [2] | composite z-score [3] | composite z-score [4] | composite z-score [5] | composite z-score [6] | composite z-score [7] | composite z-score [8] | composite z-score [9] | composite z-score [10] |
| --- | --- | --- | --- | --- | --- | --- | --- | --- | --- | --- |
| OCCCc1cc[n+](Cc2cc3c(cc2Br)OCO3)cc1 | -0.945 | 1.05 | -1.12 | -1.81 | 0.172 | -0.147 | -0.207 | -0.172 | -0.81 | -2.04 |
| CN(C)C(=O)[C@]1(CCS(=O)(=O)c2ccccc2)N=C(c2ccc(OCCCO)cc2)O[C@@H]1c1ccccc1CN=[N+]=[N-] | 0.924 | -2.39 | -0.0755 | 1.98 | 0.68 | 0.0215 | -0.0891 | 0.463 | 1.48 | 1.71 |
| COCCOC(=O)N1C(=O)[C@@]2(c3cc(C#CC4=CCCCC4)ccc31)[C@H](c1ccc(O)cc1)N1[C@H](c3ccccc3)[C@H](c3ccccc3)OC(=O)[C@H]1[C@@H]2C(=O)N1CCc2cc(OC)c(OC)cc2C1 | 1.06 | -0.993 | -0.231 | 1.12 | 0.516 | -0.0332 | 0.0796 | 0.453 | 2.23 | 0.924 |
| CC[C@H]1C2=C3C(CC[C@H]4C(OCc5ccc(F)cc5C(F)(F)F)OC[C@](C)([C@@H]34)N(C(=O)OC(C)(C)C)C2)C(COC(C)=O)C1COC(C)=O (stereo not given in full) | 1.35 | -0.567 | -0.747 | 1.97 | 1.15 | 0.24 | 1.15 | -0.313 | 0.0366 | 0.729 |
| COc1cc(Cc2cc3c(c(-c4ccccc4)n2)[Si](C(C)C)(C(C)C)OC3)cc(OC)c1OC | -1.82 | 0.385 | 0.363 | -0.651 | -0.0062 | -0.175 | 0.915 | -0.359 | -0.181 | 1.34 |
| CC(C)c1ccc(NN2C(C(O)C3=C[C@H]4C[C@@H](C3)C4(C)C)C=CC3C(=O)N(c4ccccc4)C(=O)C32)cc1 (stereo not given in full) | 0.796 | -0.637 | 0.368 | 2.46 | 0.977 | 0.0403 | 0.907 | 2.06 | 1.54 | 1.64 |
| CN1C(=O)C2C=CC(C(O)c3ccc([N+](=O)[O-])cc3)N(Nc3ccccc3)C2C1=O (stereo not given) | 1.41 | 0.514 | -0.258 | 2.04 | 0.843 | 0.0968 | 1.01 | 1.53 | 0.0788 | 1.44 |
| COC(=O)[C@@]1(Cc2ccc(F)cc2)[C@H]2c3cc(C(=O)N4CCCC4)n(C[C@H](O)CO)c3C[C@H]2CN1C(=O)c1ccccc1 | 0.0716 | -0.948 | -0.358 | 2.69 | 1.27 | 0.429 | 1.41 | 2.28 | 2.35 | 0.185 |
| O=C(c1ccccc1)N1Cc2ccccc2C[C@@]2(N=C(c3ccc(OCCCO)cc3)O[C@H]2c2ccccc2)C1=O | 1.38 | -2.91 | 0.821 | 2.64 | -0.249 | -0.0515 | 0.0483 | -0.432 | 2.39 | 1.01 |
| COCCCNC(=O)[C@@]1(Cc2ccccc2I)c2ccccc2C(=O)N(Cc2ccccc2C(F)(F)F)[C@H]1c1ccc(CO)cc1 | 1.1 | -0.594 | -2.26 | -0.285 | -0.664 | -0.136 | -0.0848 | 0.2 | -0.0065 | -0.458 |
| COC(=O)C(CC#Cc1ccc2c(c1)[C@]1(C(=O)N2)[C@H](C(=O)NC[C@H](O)c2ccccc2)[C@H]2C(=O)O[C@H](c3ccccc3)[C@H](c3ccccc3)N2[C@@H]1c1ccc(O)cc1)C(=O)OC | -0.603 | -1.7 | -0.357 | -0.113 | -0.327 | -0.217 | -0.138 | -0.121 | -0.223 | -0.111 |
| C=CCNC(=O)[C@H]1[C@@H]2C(=O)O[C@@H](c3ccccc3)[C@@H](c3ccccc3)N2[C@@H](c2ccc(O)cc2)[C@]12C(=O)Nc1ccccc12 | 0.864 | -0.462 | -0.588 | 0.51 | 0.0876 | -0.148 | -0.0769 | -0.0089 | 1.33 | 0.269 |
| CC(C)(C)OC(=O)CC[C@@]1(C(=O)N2CCOCC2)N=C(c2ccc(OCCCO)cc2)O[C@@H]1c1ccccc1CN=[N+]=[N-] | 1.46 | 0.265 | 0.0254 | 2.04 | 0.742 | 0.281 | 0.0875 | 2.13 | 3.31 | 0.986 |
